# ABCB6 inh MLPCN = blocks the human ABCB6 transporter | K562-ABCB6 porphyrin accumulation, flow cytometry, 1 h; active compounds read low | Q9NP58 | hit rate 0.19% among 360,000 | fluorescence ratio to DMSO, % at 10 µM;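 active means fluorescence ratio to DMSO below 75%, the collection mean minus 3 SD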;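 further: signal is porphyrin accumulated inside mitochondria; lower ratio means ABCB6 inhibition with less porphyrin fluorescence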
# DAGLB inh = diacylglycerol lipase beta (human) inhibition; Q8NCG7; HEK293T DAGLB membrane lysate, EnzChek fluorogenic substrate; inhibition, % at 5.17 µM; hit rate 0.059% among 340,000; AID 504411; in the data active means inhibition above about 34%
# Target sequence (Q8NCG7 whole entry, looked up): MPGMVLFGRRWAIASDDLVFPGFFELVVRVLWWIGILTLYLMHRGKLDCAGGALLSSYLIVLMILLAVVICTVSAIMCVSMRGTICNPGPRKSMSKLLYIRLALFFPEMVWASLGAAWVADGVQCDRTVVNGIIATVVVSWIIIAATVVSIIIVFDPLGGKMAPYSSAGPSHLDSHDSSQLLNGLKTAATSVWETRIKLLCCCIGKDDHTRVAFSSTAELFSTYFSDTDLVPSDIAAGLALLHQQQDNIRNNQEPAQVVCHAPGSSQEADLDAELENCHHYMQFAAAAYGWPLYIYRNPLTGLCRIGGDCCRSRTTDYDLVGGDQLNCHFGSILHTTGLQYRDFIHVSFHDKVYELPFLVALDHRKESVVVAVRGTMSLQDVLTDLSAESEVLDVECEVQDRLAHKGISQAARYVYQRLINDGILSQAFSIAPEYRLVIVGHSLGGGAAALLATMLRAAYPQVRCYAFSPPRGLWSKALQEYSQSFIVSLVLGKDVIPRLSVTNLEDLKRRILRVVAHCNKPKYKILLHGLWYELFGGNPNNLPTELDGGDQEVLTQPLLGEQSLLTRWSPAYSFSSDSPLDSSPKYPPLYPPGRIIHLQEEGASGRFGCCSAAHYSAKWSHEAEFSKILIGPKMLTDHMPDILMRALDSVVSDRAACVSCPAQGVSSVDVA
# hiPSC survival = enhancers of human iPSC single-cell survival; hiPSC single-cell survival, ATPlite luminescence; 100% = ROCK inhibitor wells, 0% = DMSO; survival enhancement, % at 20 µM; hit rate 0.044% among 360,000; in the data active means survival enhancement above about 18%;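 further: cells exposed to compounds for 16 hours before the ATP read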
# TMEM16A inh = blocks the mouse calcium-activated chloride channel TMEM16A | Q8BHY3 | hit rate 1.2% among 310,000 | normalized B-score (activity score, 25-100; higher = stronger inhibition) at 10 µM | HEK293 TMEM16A/YFP iodide influx fluorescence, ionomycin;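 active means ratio plate-corrected score three or more library SD toward inhibition, starting fluorescence score within five deviations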;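 further: score derived from kinetic fluorescence span divided by baseline fluorescence per well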
# TMEM16A act = activators or potentiators of mouse TMEM16A chloride channel; Q8BHY3; HEK293 TMEM16A/YFP-H148Q/I152L, iodide quench fluorescence; active compounds read low; B-score at 10 µM; hit rate 0.3% among 340,000;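 active means fluorescence-ratio B-score plate-corrected deviation score at least 3 library SD below zero, with starting fluorescence score within 5 deviations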;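 further: channel opened by trigger with iodide after compound preincubation; score built on the fluorescence ratio of max minus min over baseline; more negative score means more quench and so TMEM16A activation or potentiation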
# TMEM16A reconf = re-confirmation of mouse TMEM16A chloride channel inhibitors; hit rate 39% among 2,300; inhibition, % at 10 µM; HEK293 TMEM16A/YFP-H148Q, iodide quench fluorescence; ionomycin added to raise cell calcium; shares compounds with TMEM16A inh; AID 652189;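 active means mean duplicate percent inhibition, scaled so buffer wells are 0 and the reference blocker 100, over three buffer SD above buffer mean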
# HEK293 Ca mobil = calcium mobilization counter-screen hit for TMEM16A inhibitor series. shares compounds with TMEM16A inh. TMEM16A/YFP HEK293, Fluo4 calcium mobilization. calcium response (% of ionomycin), % at 10 µM. hit rate 2% among 2,300. AID 652231;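 active means duplicate-averaged calcium signal over 20% of the ionomycin maximum, relative to buffer baseline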;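 further: each well's signal is peak minus trough fluorescence divided by its pre-addition baseline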
# Parental YFP cnt = parental YFP-HEK293 iodide quench counter-screen activity; shares compounds with TMEM16A inh; ionomycin; YFP ratio F(max-min)/F0 at 10 µM; 2,300 tested, under 10 active; AID 652233;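 active means yellow fluorescent protein signal ratio exceeding the buffer control mean by over 5 SD of those controls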;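 further: ratio is mean of duplicate wells from kinetic YFP trace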
# ClC-1 rat inh = rat ClC-1 inhibition, TMEM16A specificity screen; shares compounds with TMEM16A inh; CHO ClC-1-YFP, iodide influx fluorescence quench; iodide control reads 0, buffer control 100; 2,300 tested, under 10 active; ratio percent, % at 10 µM; AID 652236;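 active means duplicate-mean ratio percent above the mean of iodide-only control wells, which defines zero, plus 5 of their SD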;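 further: higher percent means stronger block of ClC-1 iodide influx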
# Hits are given with their value; - = inactive; . = not tested or not shown. In the library only some 1.5% were active in any assay of this set; here they are far more common.
SMILES,ABCB6 inh MLPCN,DAGLB inh,hiPSC survival,TMEM16A inh,TMEM16A act,TMEM16A reconf,HEK293 Ca mobil,Parental YFP cnt,ClC-1 rat inh
O=C(Nc1cc(S(=O)(=O)N2CCCCC2)ccc1O)c1ccccc1NS(=O)(=O)c1ccc(F)c(F)c1,-,-,-,25,-,50%,-,-,-
CC(C)N(C)Cc1cn(C)nc1-c1ccc(Oc2ccccc2)cc1,-,-,-,-,-,.,.,.,.
c1ccc(N2CCN(c3nc4ccccc4n4nnnc34)CC2)cc1,-,-,-,-,-,-,-,-,-
CC(C)CC1NC(=O)N(CC(=O)Nc2cc([N+](=O)[O-])ccc2F)C1=O (stereo unspecified),-,-,-,.,-,.,.,.,.
O=C(NCc1ccccc1C(F)(F)F)C1CC(O)CN1C(=O)Nc1ccccc1 (stereo unspecified),-,-,-,-,-,-,-,-,-
Cc1cccc(S(=O)(=O)Nc2nc3ccccc3nc2Nc2ccc3c(c2)OCO3)c1,-,-,-,25,-,20%,-,-,-
Cc1ccsc1C(=O)OCc1csc(-c2ccccc2)n1,-,-,-,100,-,16%,-,-,-
Cn1nnnc1SCC(=O)N1CCN(S(=O)(=O)c2ccc(Cl)cc2)CC1,-,-,-,-,-,.,.,.,.
Nc1c(C(=O)N/N=C/c2cccnc2)oc2nc(-c3ccccc3)cc(-c3ccco3)c12,-,.,-,-,-,-,-,-,-
CCCCN(C(=O)c1cccs1)C1CCS(=O)(=O)C1 (stereo unspecified),-,-,-,-,-,.,.,.,.
O=C(Nc1nnc(-c2cccs2)o1)c1cccc(C(F)(F)F)c1,-,-,-,25,-,-,26%,-,-
O=C(NC1CCCCC1)C1CCCN1S(=O)(=O)c1cccc2nsnc12 (stereo unspecified),-,-,-,100,-,-,-,-,-
COc1ccc(/C=C(\C#N)c2nc3ccccc3[nH]2)cc1O,-,-,-,.,-,.,.,.,.
COc1ccc2[nH]cc(/C=N/NS(=O)(=O)c3ccc(C)cc3)c2c1,-,-,-,25,-,28.5%,-,-,-
CCOC(=O)c1ccc(-n2[nH]c(-c3ccccc3)cc2=O)cc1,-,-,-,100,-,-,-,-,-
CCC(Oc1ccc(C)cc1)C(=O)Nc1ccc(S(=O)(=O)Nc2cc(C)on2)cc1 (stereo unspecified),-,-,-,-,-,.,.,.,.
N#Cc1nc(-c2ccccc2Cl)oc1N1CCCCC1,-,-,-,25,-,-,-,-,-
CCCCN1C(=O)C(=O)N(CC(=O)c2ccc3c(c2)OCO3)C1=O,-,-,-,-,-,.,.,.,.
CCN(CC)CCCCOc1ccccc1OC,-,-,-,100,-,-,-,-,-
COc1cc(C(=O)N2CCN(c3ncnc4sc(C)c(C)c34)CC2)cc(OC)c1OC,-,-,-,25,-,-,-,-,-
COc1ccccc1C(=O)NC(=O)Nc1nc(-c2ccccc2)cc(C(F)(F)F)n1,-,-,-,25,-,-,-,-,-
CC(OC(=O)c1ccc(O)cc1)C(=O)Nc1cc(C(F)(F)F)ccc1Cl (stereo unspecified),-,-,-,25,-,58%,-,-,-
[O-][n+]1nc2ccccc2c2ccccc21,-,-,-,.,-,.,.,.,.
O=C(Cn1nnc2c(cnn2-c2ccc(F)cc2)c1=O)OC1CCCCC1,-,-,-,100,-,-,-,-,-
COc1cc(C2c3cc4c(cc3C(OC3OC5COC(c6cccs6)OC5C(O)C3O)C3COC(=O)C23)OCO4)cc(OC)c1O (stereo unspecified),-,-,-,25,-,-,-,-,-
SMILES,ABCB6 inh MLPCN,DAGLB inh,hiPSC survival,TMEM16A inh,TMEM16A act,TMEM16A reconf,HEK293 Ca mobil,Parental YFP cnt,ClC-1 rat inh
O=C(C1CCN(S(=O)(=O)c2cnc[nH]2)CC1)N1CCN(c2ncccn2)CC1,-,-,-,100,-,-,-,-,-
O=C(Nn1c(C2CCCCC2)nc2ccccc2c1=O)c1ccc(Cl)c([N+](=O)[O-])c1,-,-,-,25,-,22.0%,-,-,-
Cc1cc(C)c(NC(=O)C2=CCN(S(=O)(=O)c3ccc(F)cc3)CC2)c(C)c1,-,-,-,-,-,.,.,.,.
O=C(COc1ccccc1C(=O)O)Nc1cccc2ccccc12,-,-,-,.,-,.,.,.,.
COc1cc(-c2nc3n(c(=O)c2C#N)CCS3)cc(OC)c1OC,-,-,-,-,-,.,.,.,.
COc1ccc(NC(=O)CN2C(=O)C(=O)N(C3CCCC3)C2=O)c(OC)c1,-,-,-,.,-,.,.,.,.
Cn1nccc1C(=O)NC1CCCc2c1cnn2-c1ccc(C(C)(C)C)cc1 (stereo unspecified),-,-,-,25,-,28%,-,-,-
COC(=O)c1ccc(O)c(Sc2cc(C(=O)OC)ccc2O)c1,-,-,-,100,-,19.0%,-,-,-
CC(NC(=O)C1CCCN1S(=O)(=O)c1cccc2nsnc12)c1ccccc1 (stereo unspecified),-,-,-,-,-,.,.,.,.
CSCCC(NS(=O)(=O)c1ccc(C)cc1)C(=O)NNC(=O)c1csc(N2CCOCC2)n1 (stereo unspecified),-,-,-,-,-,.,.,.,.
CCCNC(=O)C(Cc1ccccc1)NC(=O)c1cccc([N+](=O)[O-])c1 (stereo unspecified),-,-,-,.,-,.,.,.,.
O=C(NCc1ccccc1)C(c1cccs1)N(C(=O)c1csnn1)C1CC1 (stereo unspecified),-,-,-,-,-,.,.,.,.
CCN1C(=O)c2cccc3c(S(=O)(=O)N4CCNCC4)ccc1c23,-,-,-,.,-,.,.,.,.
O=C(Nc1cccc(S(=O)(=O)N2CCCCC2)c1)Nc1ccc(Cl)cc1Cl,-,-,-,100,-,-,-,-,-
O=C(N/N=C/c1c[nH]c2ccccc12)C1CC1c1ccccc1 (stereo unspecified),-,-,-,25,-,46%,-,-,-
O=C(NC(=S)Nc1cc([N+](=O)[O-])ccc1O)c1ccc2c(c1)OCO2,-,-,-,-,-,.,.,.,.
CCOC(=O)c1sc(NC(=O)CSc2nc(C)cc(-c3ccccc3)n2)c(C#N)c1C,-,-,-,-,-,.,.,.,.
O=S(=O)(NCC1CN(S(=O)(=O)c2c(F)cccc2F)C1)c1ccc2c(c1)OCCO2,-,-,-,.,-,.,.,.,.

# Screening results from PubChem BioAssay.
